Assay results published in PubChem BioAssay (NCATS).
Records with an inconclusive call do not appear. Calls of active or inactive are those of the source. The call rests on the fitted dose curve; in most records, active means well fitted inhibition curve with a large enough effect; inconclusive means small, poorly fitted or top-dose-only effect; inactive means flat fitted curve, though single readings scatter.

What was measured:
[1] = system: HEK293; assay: Cytotoxic Profiling of Annotated Libraries Using Quantitative High-Throughput Screening (AID 1296008); conditions: Five cell lines viability, CellTiter-Glo ATP luminescence, 48-72 h; max response: hits give low values; on max response: on the % scale 0 is the no-effect control and ±100 the full control effect
Summary of the method: (§1)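 Cells exposed to compounds for 48 or 72 hr at 37 degrees Celsius. Viability read as ATP-coupled luminescence with CellTiter-Glo after 10 min at room temperature.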

[2] = system: HaCat; assay: as above; conditions: Five cell lines viability, CellTiter-Glo ATP luminescence, 48-72 h; max response: hits give low values
Summary of the method: as §1

[3] = system: KB-3-1; assay: as above; conditions: Five cell lines viability, CellTiter-Glo ATP luminescence, 48-72 h; max response: hits give low values
Summary of the method: as §1

[4] = system: NIH3T3; assay: as above; conditions: Five cell lines viability, CellTiter-Glo ATP luminescence, 48-72 h; max response: hits give low values
Summary of the method: as §1

[5] = system: HACAT; assay: qHTS assay to identify novel small-molecules to repurpose for Merkel cell carcinoma treatment (AID 1296009); conditions: MCC and control cell lines, CellTiter-Glo viability, 72 h; at 44.8 µM (top of the series) unless noted
Summary of the method: (§2)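 Cells were incubated with compound for 72 hr at 37 degree celsius before CellTiter-Glo addition. Luminescence was normalized with no-cell wells as full cytotoxicity and DMSO as baseline.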

[6] = system: HEK293T; assay: as above; conditions: MCC and control cell lines, CellTiter-Glo viability, 72 h; series mostly up to 44.8 µM
Summary of the method: as §2
Further: nearly all actives have a fitted effect of over 60% in size.

CN[C@@H]1[C@@H](O)[C@@H](O[C@@H]2[C@@H](O)[C@H](O[C@H]3O[C@H](CN)[C@@H](O)[C@H](O)[C@H]3O)[C@@H](N)C[C@H]2NC(=O)[C@@H](O)CN)OC[C@]1(C)O
inactive: outcome [1] | outcome [2] | max response [3] -2.9% | outcome [4] | outcome [5] | Potency [6]

CC1(CO)CC2C(O)C(=O)C3(CO)CC3(C)C2C1 (configuration not stated)
inactive: outcome [1] | outcome [2] | max response [3] 2.2% | outcome [4] | outcome [5] | Potency [6]

C[C@@H]1O[C@@H](O[C@@H]2[C@@H](O)[C@H](O[C@@H]3[C@@H](O)[C@@H](O)[C@H](O[C@H]4[C@H](OC(=O)[C@]56CCC(C)(C)C[C@H]5C5=CCC7[C@@]8(C)C[C@H](O)[C@H](O[C@@H]9O[C@@H](C)[C@H](O)[C@@H](O)[C@H]9O)[C@@](C)(CO)C8CC[C@@]7(C)[C@]5(C)C[C@H]6O)O[C@H](C)[C@H](O)[C@@H]4O)O[C@H]3C)OC[C@H]2O)[C@H](O)[C@H](O)[C@H]1O (some centres not stated)
inactive: outcome [1] | outcome [2] | outcome [3] | outcome [4] | outcome [5] inactive [at 9.27 µM] | outcome [6] inactive [at 9.27 µM]

CC(=O)OCC(=O)O[C@@H]1[C@H]2[C@@H](OC(=O)c3ccccc3)[C@@H](C)C[C@]2(O)[C@H](OC(C)=O)C2(C)[C@H]3CC(C)(C)C(=O)[C@@H]3CC1(OC(C)=O)[C@@H]2OC(C)=O (some centres not stated)
inactive: outcome [1] | outcome [2] | max response [3] 9.67% | outcome [4] | outcome [5] inactive [at 17.4 µM] | Potency [6]

CCC/C=C/C(=O)O[C@H]1CC(C)(C)CC2[C@]13[C@H](O)O[C@@]21CCC2[C@@]4(C)CC[C@H](O[C@@H]5O[C@H](C(=O)O)[C@@H](O)[C@H](O[C@@H]6O[C@H](CO)[C@H](O)[C@H](O)[C@H]6O[C@@H]6O[C@@H](C)[C@H](O)[C@@H](O)[C@H]6O[C@@H]6OC[C@](O)(CO)[C@H]6O)[C@H]5O[C@@H]5O[C@H](CO)[C@H](O)[C@H](O)[C@H]5O)C(C)(C)C4CC[C@@]2(C)[C@]1(C)C[C@H]3OC(C)=O (some centres not stated)
inactive: outcome [1] | outcome [2] | max response [3] 6.11% | max response [4] 0.954% | outcome [5] inactive [at 9.27 µM] | outcome [6] inactive [at 9.27 µM]

O=C(O[C@@H]1O[C@H](CO)[C@@H](O)[C@H](O)[C@H]1O)c1c(O)cc(O)cc1/C=C/c1ccccc1
inactive: outcome [1] | outcome [2] | outcome [3] | max response [4] 3.61% | outcome [5] inactive [at 17.4 µM] | Potency [6]

C[C@]12CCC[C@](C)(C(=O)O)C1CCC13C=C(CO)C(CCC12)C3 (some centres not stated)
inactive: outcome [1] | outcome [2] | max response [3] 2.91% | outcome [4] | outcome [5] | Potency [6]
